Bioassay records: PubChem BioAssay, several laboratories
Sampled rows, rich in hits. Any-hit rate of the full collection: about 1.6%.
EphB4 antag = EphB4-ephrin-B2 interaction antagonists, primary screen, biochemical, TNYL-RAW peptide probe, fluorescence polarization | Ephrin type-B receptor 4 (Homo sapiens), P54760 | EphB4 LBD / TNYL-RAW-Alexa532 peptide | inhibition, % at 7 µM | 97,000 compounds, 0.15% hits;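 active = inhibition above the screen-wide mean inhibition plus 3 SD, cut at about 15% in these data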;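 also: 0% = DMSO wells and 100% = excess unlabeled TNYL-RAW peptide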
Target sequence (P54760 whole entry, looked up, the tested form may be a part): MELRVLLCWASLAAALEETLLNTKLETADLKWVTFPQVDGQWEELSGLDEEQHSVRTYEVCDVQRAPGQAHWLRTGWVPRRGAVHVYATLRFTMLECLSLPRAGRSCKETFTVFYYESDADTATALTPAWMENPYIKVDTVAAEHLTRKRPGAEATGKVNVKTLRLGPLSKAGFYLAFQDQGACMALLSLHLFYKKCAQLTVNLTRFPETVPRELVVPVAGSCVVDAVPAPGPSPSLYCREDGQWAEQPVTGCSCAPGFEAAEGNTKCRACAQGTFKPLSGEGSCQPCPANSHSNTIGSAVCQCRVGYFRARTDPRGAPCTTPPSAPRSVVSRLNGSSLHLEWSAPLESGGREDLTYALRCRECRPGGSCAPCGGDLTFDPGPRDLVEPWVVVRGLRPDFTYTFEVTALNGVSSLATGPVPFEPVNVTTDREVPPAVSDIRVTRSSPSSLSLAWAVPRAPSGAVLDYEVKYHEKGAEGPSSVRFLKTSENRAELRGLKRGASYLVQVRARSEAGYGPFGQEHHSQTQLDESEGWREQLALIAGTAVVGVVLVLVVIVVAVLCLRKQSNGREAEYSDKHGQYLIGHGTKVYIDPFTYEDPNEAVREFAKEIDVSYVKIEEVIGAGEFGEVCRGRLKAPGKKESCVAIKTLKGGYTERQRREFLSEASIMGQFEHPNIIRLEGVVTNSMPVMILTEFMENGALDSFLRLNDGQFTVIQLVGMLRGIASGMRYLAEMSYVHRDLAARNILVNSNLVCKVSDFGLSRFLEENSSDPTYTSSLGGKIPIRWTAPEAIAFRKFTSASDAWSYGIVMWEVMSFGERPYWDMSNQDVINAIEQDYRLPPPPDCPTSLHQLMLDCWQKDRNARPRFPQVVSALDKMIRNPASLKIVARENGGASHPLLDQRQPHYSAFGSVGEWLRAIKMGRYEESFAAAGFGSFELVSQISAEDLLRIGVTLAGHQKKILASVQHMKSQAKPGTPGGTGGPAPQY
PLK1 inh = human PLK1 kinase inhibitors, primary screen, biochemical, TR-FRET; Serine/threonine-protein kinase PLK1 (Homo sapiens), P53350; recombinant PLK1 kinase, TR-FRET peptide phosphorylation; inhibition, % at 10 µM; 97,000 compounds, 0.53% hits; AID 619, 2007;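 active = inhibition of 50% or more in the single-concentration screen; inactive = inhibition below 50%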;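 also: 0% = DMSO max control and 100% = H-89 dihydrochloride min control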
PLK1 PBD inh = Plk1 polo box domain binding inhibitors, primary screen, biochemical, fluorescence polarization. Serine/threonine-protein kinase PLK1 (Homo sapiens), P53350. Plk1 PBD phosphopeptide binding. 97,000 compounds, 0.13% hits. AID 693, 2007. inhibition, %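 (tested at about 20 µM)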; in the data active = inhibition above about 34%, passing the limit was not always enough
Smad3 inh = Smad3/FoxH1 peptide binding inhibitors, primary screen, biochemical, TR-FRET. 88,000 compounds, 0.29% hits. TR-FRET Smad3/Dy647-FoxH1 peptide binding, europium anti-His. inhibition, % at 25 µM;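 active = compounds that reduce the energy-transfer binding signal between the protein and its labelled peptide by more than half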;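 also: 0% = Smad3 plus labelled peptide maximal FRET and 100% = peptide-only background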
FAK blocker = FAK kinase inhibitors, primary screen, biochemical; Focal adhesion kinase 1 (Homo sapiens), Q05397; biochemical FAK kinase activity assay; inhibition, %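 (tested at 7 µM)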; 97,000 compounds, 0.84% hits; in the data active = inhibition above about 19%;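 also: 0% = DMSO and 100% = reference compound high control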
Numbers without * were called inactive; i = inactive; . = no result shown; [ ] = dose if it differs, or a comment.

SMILES	EphB4 antag	PLK1 inh	PLK1 PBD inh	Smad3 inh	FAK blocker
Cc1ccc(NC2=CC(=O)C(=O)c3ccccc32)cc1	0	-8	34	48	26*
COc1cccc(-c2csc3nc[nH]c(=O)c23)c1	-5	61*	-8	-1	2
CN(Cc1ccccc1)c1oc(COc2ccccc2F)nc1C#N	4	69*	-13	-15	-1
CCn1c(CSc2nnc(-c3cccnc3)n2-c2ccccc2C)nc2cc(C(=O)O)ccc21	30*[fluorescence artefact?]	38	-11	9	-3
CCn1cc(C(=O)NC2CCC(C)CC2)c(=O)c2cc(S(=O)(=O)N3CCCCC3)ccc21 (stereo not drawn)	-5	-14	-29	7	1
CS(=O)(=O)Cc1nc2ccccc2oc1=O	12	-7	1	-5	4
CN(C1CCCCC1)S(=O)(=O)c1ccc2c(c1)c(=O)c(C(=O)NCCCN1CCCC1)cn2C	-1	59*	-21	1	5
CC(C)(C)C1CCC2(CC1)SCC(=O)N2c1ccccc1 (stereo not drawn)	16*	-5	-2	-4	10
CCCCSc1nnc(-c2cc(Br)ccc2N)c(=O)[nH]1	1	-15	-3	-8	-5
N=c1n(CCN2CCCCC2)c2ccccc2n1CC(O)c1cccc(Br)c1 (stereo not drawn)	6	11	-27	-19	-4
Cc1c(C(=O)OC2CCCCC2)sc2nc[nH]c(=O)c12	2	68*	-1	8	1
CC(C)NC(=O)CN(C)S(=O)(=O)c1ccc(F)cc1	-2	-7	24	4	3
CN(C1CCCCC1)S(=O)(=O)c1ccc2c(c1)c(=O)c(C(=O)NCCN1CCCC1)cn2C	0	62*	-1	-9	-3
CC(C)c1nnc(NC(=O)c2cccs2)s1	2	67*	-12	-2	-8
Cc1sc2nc(CN(CCc3ccccc3)C(=O)c3ccco3)[nH]c(=O)c2c1C	.	.	.	8	.
COc1cc(Cl)c(S(=O)(=O)NCc2ccccn2)cc1Cl	-6	-2	11	4	-2
Cc1n[nH]c(C)c1CCc1nc2c3ccccc3nc(SCC(N)=O)n2n1	7	-7	16	2	0
O=S(=O)(c1ccc2ccccc2c1)N1CCN(S(=O)(=O)c2ccc3ccccc3c2)CC1	.	.	.	91*	.
O=c1[nH]c2ccccc2nc1N1CCOCC1	6	-7	-7	-2	2
Cc1ccc(/C=N/NC(=O)CCCOc2ccc(Cl)cc2Cl)cc1[N+](=O)[O-]	-8	-6	8	.	5
N#Cc1nc(COc2ccccc2F)oc1NCCc1ccccc1	-5	-7	-39	-1	0
c1ccc2cc(NCNc3ccc4ccccc4c3)ccc2c1	.	.	.	18	.
O=C1C(Cl)=C(Nc2ccc(S(=O)(=O)Nc3ccccn3)cc2)C(=O)c2ccccc21	.	.	.	99*	.
CCN1CCN(CCNC(=O)C2CCN(Cc3nc(-c4ccc(Cl)cc4)oc3C)CC2)CC1	5	65*	-20	-2	0
CCCc1cc(=O)[nH]c(/N=C(/NC(=O)c2ccccc2)Nc2ccc3c(c2)OCCO3)n1	-2	-10	9	1	1
SMILES	EphB4 antag	PLK1 inh	PLK1 PBD inh	Smad3 inh	FAK blocker
COc1cc2c(=O)n(CC3CCCO3)c(=O)n(CC(=O)Nc3cccc(Cl)c3)c2cc1OC (stereo not drawn)	3	-3	1	83*[fluorescence artefact?]	1
C=C(C)c1ccc(C(C)(C)NC(=O)N2CCN(C)CC2)cc1	-9	-18	1	71*	4
Cn1c(C(=O)N2CCN(c3ccc(Cl)cc3)CC2)cc2c(=O)[nH]c3ccccc3c21	3	52*	16	7	-2
CO[C@@H]1/C=C\O[C@@]2(C)Oc3c(C)c(O)c4c(c3C2=O)C(=N[C@H]2CC[C@H](O)O[C@@H]2C)C=C(NC(=O)/C(C)=C\C(=O)[C@@H]2C[C@H]2[C@@H](O)[C@H](C)[C@@H](O)[C@H](C)[C@H](OC(C)=O)[C@@H]1C)C4=O	.	.	.	9	.
CCOC(=O)C(C(=O)NCCCN1CCOCC1)C1CCCCC1 (stereo not drawn)	4	-21	16	-5	19*
Cc1nc2cc(C(=O)O)ccc2n1-c1ccccc1	0	69*	-2	-2	6
COc1ccc(Cl)cc1CN1CCN(c2nc(C)cc(C)c2C#N)CC1	-1	62*	26	1	1
CCOC(=O)c1c(C)[nH]c(C)c1C(=O)COC(=O)CCOc1ccccc1OC	-5	65*	0	7	0
CCOC(=O)c1c(C)c(C)n2c1NC(=O)C2	.	.	.	9	.
O=C(CC(O)(c1ccccc1)C(F)(F)F)c1cccs1 (stereo not drawn)	31*[fluorescence artefact?]	-2	-23	3	-1
Cc1cc(N=Cc2c(CO)cnc(C)c2O)c(N=Cc2c(CO)cnc(C)c2O)cc1C.[Zn]	.	.	.	93*	.
C=CCNC(=O)C(C(=O)OCC)C1CCCCC1 (stereo not drawn)	-1	-7	11	2	-2
COC(=O)[C@@H]1C(O)[C@H](C(=O)OC)[C@@H](C)N(C)[C@H]1C (stereo partly drawn)	.	.	.	-4	.
CCCCSc1nnc(-c2c[nH]c3ccccc23)n1C	2	69*	-18	-3	-1
CN(C)Cc1cc(O)c(O)c(CN(C)C)c1	.	.	.	54*	.
COc1cc2c(=O)n(CC3CCCO3)c(=O)n(CC(=O)Nc3ccc(F)cc3F)c2cc1OC (stereo not drawn)	.	.	.	-2	.
Cc1oc(-c2cccc(Cl)c2)nc1CN1CCCC(C(=O)NC(C)c2ccc3c(c2)OCCO3)C1 (stereo not drawn)	-7	56*	4	-13	1
O=C(CSc1nnc2scc(-c3ccccc3)n12)c1ccc2c(c1)OCCO2	-9	59*	-26	4	2
O=C(Cn1cnc2c(cnn2-c2ccccc2)c1=O)OCc1ccccc1	-11	50*	-23	-1	-6
Oc1cc(O)c2c(c1)O[C@@H](c1ccc(O)c(O)c1)[C@H](O[C@@]1(c3cc(O)c(O)c(O)c3)Oc3cc(O)cc(O)c3[C@H](O)[C@H]1O)C2	.	.	.	12	.
c1ccc2[nH]c(-c3ccnc4ccccc34)nc2c1	3	-7	-5	-6	0
Cc1cc(C)c(C#N)c(N2CCN(CCOc3ccc(Cl)cc3)CC2)n1	-2	-10	-12	-4	4
CSc1ccc(CNc2ccc(Cl)cc2)cc1	-9	-12	9	.	-6
Cn1c(C[C@@H](O)c2nc3ccccc3n2C)nc2ccccc21	.	.	.	36	.
Cc1[nH]nc2c1C(c1ccoc1)C(C#N)=C(N)O2 (stereo not drawn)	6	55*	9	-4	2
Cc1nc(SCC(=O)Nc2c(C)n(C)n(-c3ccccc3)c2=O)[nH]c(=O)c1C	1	-13	6	11	-2
Cc1cc(OCC(=O)N2CCc3ccccc3C2)c2c(-c3ccccc3)cc(=O)oc2c1	1	-16	-7	3	2
O=S(=O)(NC1CC1)c1ccc(S(=O)(=O)N2CCN3CCCC3C2)cc1 (stereo not drawn)	3	53*	0	-12	4
CCOC(=O)c1ccc(NC(=O)Nc2ccc(OC)c(OC)c2)cc1	-3	51*	-6	8	1
